Screens from PubChem BioAssay.
This is a sample that favours compounds with a hit; in the whole collection about 4.8% have one here.
APP 5'UTR act: APP 5'UTR luciferase reporter activation | hit rate 1% among 190,000 | SH-SY5Y APP 5'UTR luciferase reporter, luminescence; zero percent = DMSO vehicle wells | activation, % at 2 µM;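 active means activation above a set limit, based on mean plus 3 SD of controls, cut at about 140% in these data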
Wee1 stabilizer: human Wee1 degradation inhibition, primary screen; P30291; HeLa Luc-Wee1K328M stability, luciferase luminescence; 100% = proteasome inhibitor MG132 effect; reporter increase, % at 5 µM; hit rate 1.2% among 220,000; AID 1321;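 active means activation above the mean of all tested compounds plus 3 SD, set per screening run, cut at about 8.8% in these data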;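 further: cells exposed to compound for 20 h before luminescence read; 0% = DMSO alone and 100% = MG132 at 30 µM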
Target sequence (P30291 whole entry K328M): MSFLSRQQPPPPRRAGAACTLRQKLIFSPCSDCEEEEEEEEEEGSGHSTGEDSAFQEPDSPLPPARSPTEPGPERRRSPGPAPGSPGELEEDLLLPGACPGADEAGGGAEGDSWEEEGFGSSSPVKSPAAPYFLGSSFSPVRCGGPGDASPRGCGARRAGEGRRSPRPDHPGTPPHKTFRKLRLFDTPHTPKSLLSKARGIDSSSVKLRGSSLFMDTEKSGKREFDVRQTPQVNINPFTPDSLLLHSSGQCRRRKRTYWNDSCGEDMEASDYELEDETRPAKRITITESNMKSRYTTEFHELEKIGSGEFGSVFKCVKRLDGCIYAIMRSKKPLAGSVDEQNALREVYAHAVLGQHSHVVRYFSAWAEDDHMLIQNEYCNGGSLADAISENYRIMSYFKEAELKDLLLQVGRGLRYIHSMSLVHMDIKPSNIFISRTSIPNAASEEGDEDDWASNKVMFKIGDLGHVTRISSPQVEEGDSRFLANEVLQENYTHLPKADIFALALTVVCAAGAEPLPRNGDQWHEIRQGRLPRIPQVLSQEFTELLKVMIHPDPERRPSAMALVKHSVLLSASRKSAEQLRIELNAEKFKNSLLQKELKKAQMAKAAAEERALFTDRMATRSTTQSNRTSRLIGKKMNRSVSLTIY
STAT1 act: activators of IFN-gamma induced STAT1 signaling; activation (% of control), % at 5.5 µM; NIH 3T3 STAT1-luciferase reporter, luminescence; 100% = IFN-gamma alone, no compound; hit rate 2.6% among 200,000; AID 932;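 active means activation above the screen-wide mean activation plus 3 SD, cut at about 130% in these data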;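 further: raw ratio to IFN-gamma control signal so 100% means no change and 0% no light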
Hsp70 act: Hsp70 transcriptional activation, primary screen | hit rate 0.04% among 200,000 | HeLa Hsp70 promoter luciferase reporter, luminescence; scaled: vehicle 0, proteasome-inhibitor control 100% | AID 1203 | activation, % at 10 µM;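 active means activation above the mean across all tested compounds plus 3 SD, cutoff set per campaign, cut at about 5.5% in these data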;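 further: 100% = MG132 at 30 µM as the positive control and 0% = DMSO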
APP transl inh: APP translation inhibition; hit rate 0.82% among 190,000; inhibition, % at 2 µM; SH-SY5Y APP 5'UTR-luciferase reporter, luminescence;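 active means inhibition above a set limit, derived from the sample mean plus 3 SD, cut at about 45% in these data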
NF-kB expr up: compounds increasing NF-kB expression in human neuronal cells; NF-kB reporter expression; stronger effect = higher value; hit rate 1.6% among 190,000; fold change at 12.5 µM; AID 1239; in the data active means fold change above about 3.3
Starred values were filed as active, the others as inactive; · = not tested or not shown.

SMILES	APP 5'UTR act	Wee1 stabilizer	STAT1 act	Hsp70 act	APP transl inh	NF-kB expr up
O=C(/C(=C(\[O-])c1ccccc1)[n+]1ccc2ccccc2c1)c1ccccc1	18	-1	103	0	-18	0.97
Cc1cccc(/C(N)=N/OC(=O)COc2ccccc2Cl)c1	49	12*	135*	0	-49	1.7
Clc1ccc2nc(CSc3nnc4ccccn34)cn2c1	107	0	141*	0	-107	3.1
CC(NC(=O)c1cc(-c2ccccc2)nc2ccccc12)C1CCCO1 (configuration not stated)	1	2	101	0	-1	1.2
Cc1cc(-c2ccccc2C(=O)Nc2ccccc2O)on1	·	-2	·	·	·	·
CCOC(=O)/C=C/C(=O)Nc1nccs1	-5	-2	71	0	5	1.2
CCCN1CCC(=NNc2ccc(S(=O)(=O)N(CC)CC)cc2[N+](=O)[O-])CC1	-53	-5	101	0	53*	1.7
Fc1ccc(COc2cccc3cccnc23)cc1	39	-1	129*	0	-39	2
CC(=O)N1CCc2cc(S(=O)(=O)NCCC(=O)NCCc3ccc(C)cc3)ccc21	-11	4	87	0	11	0.77
Cc1csc(SCC(=O)NCc2ccccc2)n1	2	2	105	0	-2	1.4
COc1ccccc1/C=C/C(=O)Nc1ccc(N2CCOCC2)cc1	3	-1	99	0	-3	0.97
O=C1C(=O)N(CCN2CCOCC2)C(c2ccccn2)/C1=C(/O)c1ccc(F)cc1 (configuration not stated)	-4	7	106	0	4	1.3
Cc1ccc(C2CCN(C(=O)Nc3ccc(F)cc3)C2)cc1 (configuration not stated)	55	1	120	0	-55	2
N#CCSc1nnc(-c2ccccc2O)n1Cc1ccccc1	·	11*	106	-1	·	0.94
O=C(Nc1nnc(-c2ccco2)s1)c1ccccc1	161*	-2	125	0	-161	4.2*
CN(C)/C=N/c1nc2ccc3c(c2s1)CCCC3	102	1	139*	0	-102	·
COC(=O)NNS(=O)(=O)c1ccc(C)cc1	2	4	100	0	-2	1.4
CC(=O)c1c(C)[nH]c(C(=O)OCCOc2ccccc2)c1C	212*	2	53	0	-212	2.5
CCCN1CCC(=NNc2ccc(S(N)(=O)=O)cc2[N+](=O)[O-])CC1	7	5	94	0	-7	1.1
O=C(c1cccnc1Nc1ccc2c(c1)CCC2)N1CCOCC1	20	1	103	0	-20	1.3
Cc1ccc(OCCCC(=O)N2CCOCC2)cc1	10	7	100	0	-10	1.4
CC(=O)Nc1cc(C)nn1-c1nc2ccccc2s1	73	-1	116	0	-73	0.4
COc1cc(NC(=O)Cc2ccccc2)ccc1NC(=O)c1ccco1	4	4	111	0	-4	2.3
O=C1CCCCC1C(=O)c1cn(-c2ccc(Cl)c(Cl)c2)nn1 (configuration not stated)	19	2	129*	0	-19	1.8
CSc1ccc(/C=N/NC(=O)c2ccc(C)c(C)c2)cc1	-8	1	102	0	8	1.6
SMILES	APP 5'UTR act	Wee1 stabilizer	STAT1 act	Hsp70 act	APP transl inh	NF-kB expr up
NC(=O)c1ccccc1N/C=C/C(=O)c1ccco1	78	4	134*	0	-78	1.5
Cc1ccccc1NC(=O)C1CCN(C2=NS(=O)(=O)c3ccccc32)CC1	24	10*	95	0	-24	0.89
CC(C)C(=O)NC(c1ccco1)c1ccc2cccnc2c1O (configuration not stated)	-84	6	97	0	84*	0.87
CNc1cc(CSc2ccc(Cl)cc2)nc(C)n1	87	5	135*	0	-87	2.4
COc1cccc(-c2nnn(CC(C)=O)n2)c1	127	2	134*	0	-127	2.2
CC(C)CNC(=O)c1coc(=O)c(Br)c1	-47	-1	86	1	47*	1.4
c1ccc(CSCc2nc3ccccc3[nH]2)cc1	28	0	126	0	-28	2.8
Cc1ccc(CN=C2Nc3ccccc3CS2)cc1	143*	-1	102	0	-143	6.8*
Cc1nc(NC(=S)NC(=O)c2ccccc2)sc1C	·	6	·	·	·	·
CC(C)c1nc(SCC(=O)Nc2ccc3c(c2)OCO3)n[nH]1	-6	0	101	0	6	0.88
Cc1nc(/C=C/c2ccccc2)[nH]c(=O)c1-c1ccccc1	77	3	129*	0	-76	1.6
CCc1ccc(Nc2cc(=O)n(C3CCCCC3)c(=O)[nH]2)cc1	20	2	120	0	-20	1.8
CCOC(=O)c1ccc(NC(=O)/C=C/c2cccs2)cc1	64	11*	143*	0	-64	2.3
CCC(=O)c1c(OCc2ccccc2)ccc2c(C)cc(=O)oc12	-3	1	100	0	3	3.4*
CCOC(=O)c1ccc(N2CCOCC2)c(NC(=O)c2c(-c3ccccc3)noc2C)c1	·	10*	·	·	·	·
CCOc1ccc2nc(SCc3ccccc3C#N)sc2c1	116	0	134*	0	-116	2.9
CN(Cc1ccccc1)c1c([N+](=O)[O-])c(=O)n(C)c2ccccc12	·	1	·	·	·	·
O=c1c2c(nc3cc(-c4cccc(Cl)c4)[nH]n13)CCC2	143*	1	135*	0	-143	5.4*
O=C(Nc1ccc2nn(-c3ccccc3)nc2c1)c1ccco1	81	4	132*	0	-81	2.3
COC(=O)c1ccccc1NC(=O)NCCc1ccc(OC)c(OC)c1	-7	7	106	0	7	0.68
O=c1c2c3c(sc2ncn1/N=C/c1cccnc1)CCCC3	7	-2	139*	1	-7	1.2
Cc1ccc(C(=O)N/N=C\C=C\c2ccccc2[N+](=O)[O-])cn1	-22	1	92	0	22	1.2
CCOC(=O)c1cnc2c(N=Nc3ccccc3)c(N)nn2c1N	20	0	138*	0	-20	1.6
C=C(C)C1CC=C(C)/C(=N/NC(=O)COc2ccccc2Cl)C1 (configuration not stated)	2	-2	102	0	-2	0.75
FC(F)(F)c1cnc(Oc2cccc3ccccc23)c(Cl)c1	-5	-2	98	0	5	1.1
O=C(Nc1ccc(Cl)cc1Cl)C1=Cc2ccccc2OC1	221*	4	141*	1	-221	5.9*
CN(C)CCN(C(=O)c1cc(Cl)sc1Cl)c1nc2ccc(F)cc2s1	12	-1	98	0	-12	1.5
O=C(Nc1ccccn1)c1ccc2ccccc2n1	141*	0	111	0	-141	5.9*
O=[N+]([O-])c1ccc(CSc2nc3ccccc3[nH]2)cc1	81	3	141*	0	-81	2.3
